# Assay results as given in ChEMBL document CHEMBL1961873, “Compounds: GSK PKIS; Assays: Nanosyn kinase panel” (2012).
# Columns and labels:
# [1] = biological target: Sphingosine kinase 1 (Homo sapiens) (UniProt Q9NYA1); conditions: at 1 µM;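 also: mean SPHK1 inhibition value reported from the GSK PKIS kinase panel screen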
# [2] = biological target: T1, Sphingosine kinase 2 (Homo sapiens) (UniProt Q9NRA0); conditions: at 0.1 µM
# T1 sequence (whole entry): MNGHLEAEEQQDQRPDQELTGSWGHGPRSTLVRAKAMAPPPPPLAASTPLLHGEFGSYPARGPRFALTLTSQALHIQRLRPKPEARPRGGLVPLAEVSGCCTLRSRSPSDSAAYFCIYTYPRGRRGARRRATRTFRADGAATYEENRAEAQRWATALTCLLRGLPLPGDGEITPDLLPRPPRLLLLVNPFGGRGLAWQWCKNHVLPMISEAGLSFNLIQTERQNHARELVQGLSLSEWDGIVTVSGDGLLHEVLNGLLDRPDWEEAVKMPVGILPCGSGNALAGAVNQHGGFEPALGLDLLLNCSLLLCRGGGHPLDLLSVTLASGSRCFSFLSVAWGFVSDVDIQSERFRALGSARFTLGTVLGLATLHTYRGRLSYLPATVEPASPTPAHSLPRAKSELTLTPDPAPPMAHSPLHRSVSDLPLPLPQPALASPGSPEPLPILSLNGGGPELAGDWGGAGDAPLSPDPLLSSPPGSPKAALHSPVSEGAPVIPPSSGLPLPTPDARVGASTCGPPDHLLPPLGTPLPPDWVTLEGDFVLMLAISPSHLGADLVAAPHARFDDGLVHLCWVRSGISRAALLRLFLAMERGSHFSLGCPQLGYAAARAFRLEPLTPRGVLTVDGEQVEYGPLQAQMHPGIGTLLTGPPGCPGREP
# [3] = biological target: T1, Sphingosine kinase 2 (Homo sapiens); conditions: at 1 µM
# [4] = biological target: Casein kinase II subunit alpha (Homo sapiens) (UniProt P68400); conditions: at 0.1 µM
# Casein kinase II subunit alpha (Homo sapiens), sequence (P68400 whole entry, looked up): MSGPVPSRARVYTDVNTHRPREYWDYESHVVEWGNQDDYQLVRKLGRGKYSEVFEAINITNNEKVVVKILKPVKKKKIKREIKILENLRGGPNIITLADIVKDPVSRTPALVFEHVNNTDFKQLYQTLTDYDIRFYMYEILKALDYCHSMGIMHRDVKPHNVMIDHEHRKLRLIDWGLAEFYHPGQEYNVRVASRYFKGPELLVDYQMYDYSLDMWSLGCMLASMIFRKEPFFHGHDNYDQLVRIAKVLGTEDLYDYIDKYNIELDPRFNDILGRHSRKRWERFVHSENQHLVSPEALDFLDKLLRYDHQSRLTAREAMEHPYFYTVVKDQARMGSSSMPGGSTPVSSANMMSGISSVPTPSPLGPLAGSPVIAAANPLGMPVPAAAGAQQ
# [5] = biological target: Casein kinase II subunit alpha (Homo sapiens) (UniProt P68400); conditions: at 1 µM
# [6] = biological target: T2, Inhibitor of nuclear factor kappa-B kinase subunit alpha (Homo sapiens) (UniProt O15111); conditions: at 0.1 µM
# T2 sequence (whole entry): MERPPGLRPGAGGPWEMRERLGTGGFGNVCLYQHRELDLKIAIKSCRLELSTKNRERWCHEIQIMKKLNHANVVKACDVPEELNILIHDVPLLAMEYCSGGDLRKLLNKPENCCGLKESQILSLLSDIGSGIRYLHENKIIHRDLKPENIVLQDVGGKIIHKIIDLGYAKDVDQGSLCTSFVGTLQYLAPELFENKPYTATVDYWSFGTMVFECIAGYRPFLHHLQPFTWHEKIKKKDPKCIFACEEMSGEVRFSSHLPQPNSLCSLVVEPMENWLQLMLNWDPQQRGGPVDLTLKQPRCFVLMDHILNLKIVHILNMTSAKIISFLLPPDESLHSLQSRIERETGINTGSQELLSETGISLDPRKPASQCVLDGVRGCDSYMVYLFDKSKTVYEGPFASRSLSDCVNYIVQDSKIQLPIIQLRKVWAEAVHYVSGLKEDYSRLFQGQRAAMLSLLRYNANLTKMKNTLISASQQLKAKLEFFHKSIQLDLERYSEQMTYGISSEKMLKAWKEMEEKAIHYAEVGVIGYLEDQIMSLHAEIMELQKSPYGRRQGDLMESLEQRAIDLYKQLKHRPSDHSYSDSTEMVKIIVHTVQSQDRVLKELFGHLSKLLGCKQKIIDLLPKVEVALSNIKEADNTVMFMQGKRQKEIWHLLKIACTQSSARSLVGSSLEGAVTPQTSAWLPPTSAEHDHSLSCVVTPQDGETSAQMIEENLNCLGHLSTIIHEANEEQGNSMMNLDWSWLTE
# [7] = biological target: T2, Inhibitor of nuclear factor kappa-B kinase subunit alpha (Homo sapiens); conditions: at 1 µM
# [8] = biological target: T3, Inhibitor of nuclear factor kappa-B kinase subunit beta (Homo sapiens) (UniProt O14920); conditions: at 0.1 µM
# T3 sequence (whole entry): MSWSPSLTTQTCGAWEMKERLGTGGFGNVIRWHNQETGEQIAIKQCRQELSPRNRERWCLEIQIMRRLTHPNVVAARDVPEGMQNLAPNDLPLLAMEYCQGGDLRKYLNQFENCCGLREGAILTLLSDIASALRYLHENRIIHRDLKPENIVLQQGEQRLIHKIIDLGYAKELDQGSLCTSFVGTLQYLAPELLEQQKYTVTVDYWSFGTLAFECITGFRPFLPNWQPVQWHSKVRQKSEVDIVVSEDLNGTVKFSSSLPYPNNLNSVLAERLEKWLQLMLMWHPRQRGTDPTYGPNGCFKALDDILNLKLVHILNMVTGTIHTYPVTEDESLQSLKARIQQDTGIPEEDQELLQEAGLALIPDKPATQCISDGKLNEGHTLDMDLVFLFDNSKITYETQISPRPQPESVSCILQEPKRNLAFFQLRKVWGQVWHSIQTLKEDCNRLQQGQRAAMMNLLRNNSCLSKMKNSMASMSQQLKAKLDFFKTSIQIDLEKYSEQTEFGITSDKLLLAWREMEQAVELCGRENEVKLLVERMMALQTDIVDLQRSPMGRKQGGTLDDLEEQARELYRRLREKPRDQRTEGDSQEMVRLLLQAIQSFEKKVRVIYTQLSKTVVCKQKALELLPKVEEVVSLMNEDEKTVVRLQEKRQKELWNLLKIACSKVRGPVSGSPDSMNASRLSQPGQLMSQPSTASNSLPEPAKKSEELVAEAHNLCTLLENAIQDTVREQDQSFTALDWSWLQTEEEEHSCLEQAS
# [9] = biological target: T3, Inhibitor of nuclear factor kappa-B kinase subunit beta (Homo sapiens); conditions: at 1 µM
# [10] = biological target: T4, Inhibitor of nuclear factor kappa-B kinase subunit epsilon (Homo sapiens) (UniProt Q14164); conditions: at 0.1 µM
# T4 sequence (whole entry): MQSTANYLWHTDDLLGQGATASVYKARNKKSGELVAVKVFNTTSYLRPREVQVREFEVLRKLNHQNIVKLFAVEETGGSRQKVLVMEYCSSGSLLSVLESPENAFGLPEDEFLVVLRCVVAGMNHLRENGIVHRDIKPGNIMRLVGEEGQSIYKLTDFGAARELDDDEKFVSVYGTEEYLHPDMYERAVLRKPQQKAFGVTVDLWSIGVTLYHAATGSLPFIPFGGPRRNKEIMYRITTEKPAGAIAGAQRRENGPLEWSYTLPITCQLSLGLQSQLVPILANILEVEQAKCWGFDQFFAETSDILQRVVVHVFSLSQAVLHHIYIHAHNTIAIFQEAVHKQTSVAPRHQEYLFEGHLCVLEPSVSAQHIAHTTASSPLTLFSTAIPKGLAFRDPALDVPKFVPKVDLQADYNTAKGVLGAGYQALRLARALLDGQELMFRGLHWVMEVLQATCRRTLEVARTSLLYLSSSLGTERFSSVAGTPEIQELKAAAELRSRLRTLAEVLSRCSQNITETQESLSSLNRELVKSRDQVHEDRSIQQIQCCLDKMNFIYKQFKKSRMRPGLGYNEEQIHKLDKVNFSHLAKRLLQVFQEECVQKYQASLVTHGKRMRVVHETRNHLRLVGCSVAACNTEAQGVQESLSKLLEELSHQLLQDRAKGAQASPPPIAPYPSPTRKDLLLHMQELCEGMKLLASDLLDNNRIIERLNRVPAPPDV
# [11] = biological target: T4, Inhibitor of nuclear factor kappa-B kinase subunit epsilon (Homo sapiens); conditions: at 1 µM
# [12] = biological target: T5, Serine/threonine-protein kinase Nek1 (Homo sapiens) (UniProt Q96PY6); conditions: at 0.1 µM
# T5 sequence (whole entry): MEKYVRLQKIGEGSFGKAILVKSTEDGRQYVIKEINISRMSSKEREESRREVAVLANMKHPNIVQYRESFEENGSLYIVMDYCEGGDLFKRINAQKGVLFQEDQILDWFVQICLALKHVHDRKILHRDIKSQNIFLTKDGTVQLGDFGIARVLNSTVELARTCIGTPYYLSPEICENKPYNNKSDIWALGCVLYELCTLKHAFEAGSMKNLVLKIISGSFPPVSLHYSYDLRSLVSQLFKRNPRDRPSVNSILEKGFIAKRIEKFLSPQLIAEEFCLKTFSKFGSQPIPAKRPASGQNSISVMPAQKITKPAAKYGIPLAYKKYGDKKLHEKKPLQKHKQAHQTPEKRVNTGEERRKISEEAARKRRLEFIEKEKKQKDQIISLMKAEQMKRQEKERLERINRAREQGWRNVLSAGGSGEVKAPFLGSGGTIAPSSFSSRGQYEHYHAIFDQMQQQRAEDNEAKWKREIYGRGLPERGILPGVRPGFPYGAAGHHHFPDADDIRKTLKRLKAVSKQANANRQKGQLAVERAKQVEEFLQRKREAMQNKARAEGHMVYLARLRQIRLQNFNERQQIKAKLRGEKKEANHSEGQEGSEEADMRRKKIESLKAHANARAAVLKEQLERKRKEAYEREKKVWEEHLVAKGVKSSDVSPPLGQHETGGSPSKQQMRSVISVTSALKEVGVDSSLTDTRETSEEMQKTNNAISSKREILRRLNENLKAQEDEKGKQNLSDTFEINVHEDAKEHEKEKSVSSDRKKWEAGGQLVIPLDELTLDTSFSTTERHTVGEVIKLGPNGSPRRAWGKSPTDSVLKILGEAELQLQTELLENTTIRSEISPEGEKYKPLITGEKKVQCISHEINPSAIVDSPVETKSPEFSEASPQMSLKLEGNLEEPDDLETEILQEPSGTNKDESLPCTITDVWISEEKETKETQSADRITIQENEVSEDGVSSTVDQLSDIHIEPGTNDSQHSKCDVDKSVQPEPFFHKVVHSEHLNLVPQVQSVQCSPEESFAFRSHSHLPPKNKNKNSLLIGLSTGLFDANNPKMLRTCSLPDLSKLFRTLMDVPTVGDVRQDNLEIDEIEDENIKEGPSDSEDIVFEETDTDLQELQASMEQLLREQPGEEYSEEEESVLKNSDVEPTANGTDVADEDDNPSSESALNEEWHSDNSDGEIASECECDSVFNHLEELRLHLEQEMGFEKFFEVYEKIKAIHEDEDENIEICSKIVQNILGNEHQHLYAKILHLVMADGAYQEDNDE
# [13] = biological target: T5, Serine/threonine-protein kinase Nek1 (Homo sapiens); conditions: at 1 µM
# [14] = biological target: T6, Serine/threonine-protein kinase Nek2 (Homo sapiens) (UniProt P51955); conditions: at 0.1 µM
# T6 sequence (whole entry): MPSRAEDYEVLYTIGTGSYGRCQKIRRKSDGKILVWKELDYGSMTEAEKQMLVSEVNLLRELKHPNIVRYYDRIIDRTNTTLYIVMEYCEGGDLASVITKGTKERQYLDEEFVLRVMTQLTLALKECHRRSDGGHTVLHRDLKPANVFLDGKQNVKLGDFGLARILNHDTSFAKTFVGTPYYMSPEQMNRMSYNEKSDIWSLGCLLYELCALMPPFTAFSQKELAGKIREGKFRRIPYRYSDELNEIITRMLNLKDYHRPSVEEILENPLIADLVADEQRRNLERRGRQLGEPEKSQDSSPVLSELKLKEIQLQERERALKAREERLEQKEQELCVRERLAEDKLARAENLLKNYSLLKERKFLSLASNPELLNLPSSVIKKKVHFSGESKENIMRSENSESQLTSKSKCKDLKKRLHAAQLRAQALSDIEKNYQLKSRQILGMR
# [15] = biological target: T6, Serine/threonine-protein kinase Nek2 (Homo sapiens); conditions: at 1 µM
# [16] = biological target: Serine/threonine-protein kinase Nek6 (Homo sapiens) (UniProt Q9HC98); conditions: at 0.1 µM
# Serine/threonine-protein kinase Nek6 (Homo sapiens), sequence (Q9HC98 whole entry): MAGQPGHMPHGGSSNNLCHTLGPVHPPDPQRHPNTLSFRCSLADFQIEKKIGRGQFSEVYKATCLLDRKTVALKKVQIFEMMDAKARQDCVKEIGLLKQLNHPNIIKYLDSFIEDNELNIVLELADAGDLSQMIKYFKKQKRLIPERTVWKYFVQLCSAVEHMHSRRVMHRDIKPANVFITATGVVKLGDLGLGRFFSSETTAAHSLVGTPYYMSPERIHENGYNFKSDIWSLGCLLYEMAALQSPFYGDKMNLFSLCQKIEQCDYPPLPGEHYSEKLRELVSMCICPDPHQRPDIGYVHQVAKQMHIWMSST
# [17] = biological target: Serine/threonine-protein kinase Nek6 (Homo sapiens) (UniProt Q9HC98); conditions: at 1 µM
# [18] = biological target: Serine/threonine-protein kinase Nek7 (Homo sapiens) (UniProt Q8TDX7); conditions: at 0.1 µM
# Serine/threonine-protein kinase Nek7 (Homo sapiens), sequence (Q8TDX7 whole entry, looked up): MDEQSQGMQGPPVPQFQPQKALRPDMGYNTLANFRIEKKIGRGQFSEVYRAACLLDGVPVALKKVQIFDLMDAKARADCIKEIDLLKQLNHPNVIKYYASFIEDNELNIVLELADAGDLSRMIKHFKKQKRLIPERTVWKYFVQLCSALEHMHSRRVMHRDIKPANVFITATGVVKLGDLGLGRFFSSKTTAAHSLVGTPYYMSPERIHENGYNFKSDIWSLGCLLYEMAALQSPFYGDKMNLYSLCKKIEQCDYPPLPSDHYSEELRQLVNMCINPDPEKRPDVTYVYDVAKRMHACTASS
# [19] = biological target: Serine/threonine-protein kinase Nek7 (Homo sapiens) (UniProt Q8TDX7); conditions: at 1 µM
# [20] = biological target: T7, Serine/threonine-protein kinase Nek9 (Homo sapiens) (UniProt Q8TD19); conditions: at 0.1 µM;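 also: reported value is the mean percent inhibition of NEK9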
# T7 sequence (whole entry): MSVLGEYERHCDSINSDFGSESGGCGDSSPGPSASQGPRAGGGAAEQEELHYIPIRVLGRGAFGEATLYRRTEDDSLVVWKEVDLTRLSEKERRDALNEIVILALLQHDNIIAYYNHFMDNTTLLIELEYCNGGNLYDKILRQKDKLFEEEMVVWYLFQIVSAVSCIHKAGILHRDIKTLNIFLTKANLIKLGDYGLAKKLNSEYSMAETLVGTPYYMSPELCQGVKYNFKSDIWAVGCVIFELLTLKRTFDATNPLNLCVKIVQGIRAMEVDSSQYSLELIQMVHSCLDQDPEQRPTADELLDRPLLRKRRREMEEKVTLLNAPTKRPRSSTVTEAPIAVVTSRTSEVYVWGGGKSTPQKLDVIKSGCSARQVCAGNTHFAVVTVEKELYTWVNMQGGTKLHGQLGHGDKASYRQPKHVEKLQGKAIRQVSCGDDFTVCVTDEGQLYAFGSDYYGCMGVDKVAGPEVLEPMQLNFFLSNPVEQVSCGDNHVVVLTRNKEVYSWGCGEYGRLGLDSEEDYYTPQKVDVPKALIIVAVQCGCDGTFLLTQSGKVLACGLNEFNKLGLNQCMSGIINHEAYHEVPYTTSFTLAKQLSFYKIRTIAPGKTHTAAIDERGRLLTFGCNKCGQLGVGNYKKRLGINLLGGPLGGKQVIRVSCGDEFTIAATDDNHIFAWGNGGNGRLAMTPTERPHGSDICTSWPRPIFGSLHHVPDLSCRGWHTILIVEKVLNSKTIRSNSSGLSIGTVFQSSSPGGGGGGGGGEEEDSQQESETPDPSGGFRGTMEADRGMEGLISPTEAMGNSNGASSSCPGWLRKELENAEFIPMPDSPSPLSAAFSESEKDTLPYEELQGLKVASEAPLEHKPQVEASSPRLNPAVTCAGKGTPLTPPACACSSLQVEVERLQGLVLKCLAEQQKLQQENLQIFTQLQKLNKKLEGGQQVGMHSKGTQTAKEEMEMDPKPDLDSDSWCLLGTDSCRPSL
# Sphingosine kinase 1 (Homo sapiens), sequence (Q9NYA1 whole entry): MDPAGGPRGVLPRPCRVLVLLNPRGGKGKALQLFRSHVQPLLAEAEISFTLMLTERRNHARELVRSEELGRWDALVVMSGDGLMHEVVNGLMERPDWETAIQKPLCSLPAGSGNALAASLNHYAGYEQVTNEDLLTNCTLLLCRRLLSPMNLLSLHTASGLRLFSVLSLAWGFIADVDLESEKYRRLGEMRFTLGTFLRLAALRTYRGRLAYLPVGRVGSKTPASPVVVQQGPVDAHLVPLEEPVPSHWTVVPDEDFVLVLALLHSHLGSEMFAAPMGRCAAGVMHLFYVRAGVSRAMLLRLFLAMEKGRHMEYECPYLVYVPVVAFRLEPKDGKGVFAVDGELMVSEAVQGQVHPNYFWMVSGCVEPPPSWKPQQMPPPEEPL
smiles,measurement,setting,value
CCc1ccc(Oc2nccc(-c3c(-c4ccc(F)cc4)ncn3C3CCNCC3)n2)cc1,inhibition,[1],11.5%
same,inhibition,[2],1.25%
same,inhibition,[3],0.72%
same,inhibition,[4],3.17%
same,inhibition,[5],4.14%
same,inhibition,[6],-3.32%
same,inhibition,[7],-1.04%
same,inhibition,[8],3.54%
same,inhibition,[9],4.07%
same,inhibition,[10],8.2%
same,inhibition,[11],6.86%
same,inhibition,[12],2.27%
same,inhibition,[13],1.69%
same,inhibition,[14],4.75%
same,inhibition,[15],2.36%
same,inhibition,[16],2.41%
same,inhibition,[17],0.8%
same,inhibition,[18],2.65%
same,inhibition,[19],5.98%
same,inhibition,[20],-0.95%
